According to PubChem BioAssay AID651871 (Sanford-Burnham Center for Chemical Genomics, 2012):
Several values for one entry are separate records, joined by “and”; a condition that tells them apart may be missing. Equal values may be shown once.

System: H9c2
Test: cardiomyocyte survival under oxidative or metabolic stress – cell-based, panel, H9c2 and HL-1, ATP luminescence, set 2, SAR follow-up (AID 651871);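 note: cells exposed to stressor for 2 h before ATP readout; reference of the scale not given here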
Settings: H9c2/HL-1 cardiomyocytes, 2-deoxyglucose stress, with 2-deoxyglucose; run 5, at 79 µM (top of the series)

SMILES | activity (protection/inhibition)
COc1ccc2c(c1OC)C(=O)N1c3ccccc3C(=O)N(Cc3cccc(Cl)c3Cl)C21 (stereo not drawn) | 88% and 69.1% and -5.13%
CCOC(=O)c1cccc(NC(=O)CNC(=O)c2cc(-c3cc(OC)c(OC)c(OC)c3)nc3ccccc23)c1 | 97.3%
COc1ccc2nc(-c3cc(OC)c(OC)c(OC)c3)cc(C(=O)NCC(=O)Nc3ccc(C(C)=O)cc3)c2c1 | 70.9%
